Measured values taken from PubChem BioAssay (NCI).
The panel holds about 79,000 compounds, 15% with a hit somewhere; the sample as a whole holds those more often. Activity calls are given as the source filed them. No stated cut-off is given here; in the data, active means growth inhibition above about 70%; inactive means the rest.

assay: NCI Yeast Anticancer Drug Screen. Data for the cln2 rad14 strain (AID 165);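 further: 0% = growth equal to vehicle treated cultures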; conditions: S. cerevisiae cln2 rad14 strain, at 50.0 µM, hits give high values
Outline: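 Compounds are applied to the cln2 rad14 yeast strain, and growth is then compared with that of vehicle-treated cultures to give inhibition.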

SMILES	growth inhibition
Oc1ccccc1N=CC1CCCCC1	17% (inactive)
CC(O[Si](c1ccccc1)(c1ccccc1)C(C)(C)C)[C@H](NC(=O)OC(C)(C)C)C(=O)O[Si](c1ccccc1)(c1ccccc1)C(C)(C)C (stereo not given in full)	91.2% (active)
Cn1c(=O)c2c3oc(=O)cc(O)c3c(=O)n3c4ccccc4n(c1=O)c23	42.5% (inactive)
CCCCCCCCCCCCCCC(O)C(=O)O (stereo not given)	11.4% (inactive)
O=[N+]([O-])c1cc(I)cc(/C=N/NS(=O)(=O)c2ccc(F)cc2)c1O	77.8% (active)
CCC/C=C1/OC(=O)C2=C[C@H]3CC[C@]21[C@]1(OC(=O)C2=C1CCC=C2)[C@H]3CCC	86.9% (active)
C=C(CC)C[C@@H]1C[C@]2(C(=O)OC)c3[nH]c4ccccc4c3CCN2C1=O	62.5% (inactive)
Cc1ccc(N2C(=O)C(Cl)=C(Cl)C2=O)cc1	98.8% (active)
COc1cc2c(cc1O)CCCCC2	0% (inactive)
CC(C)Cc1cc(O)cc2ccccc12	98.4% (active)
CCN(CC)Cc1cc(Nc2c3ccccc3nc3c4ccccc4n(C)c23)ccc1O	-1.6% (inactive)
CC(=O)Nc1ccc(-c2csc(Nc3ccnc4cc(Cl)ccc34)n2)cc1	41% (inactive)
NNc1ccccc1F	98% (active)
O=C(O)C1(Cc2ccc3c(c2)CCC3)Cc2ccccc2C1=O (stereo not given)	88.2% (active)
c1cc2cc(Cc3ccc4[nH]ccc4c3)ccc2[nH]1	-1.1% (inactive)
COc1cc(C(c2cc3c(cc2O)OCO3)N2CCOCC2)ccc1O (stereo not given)	47.6% (inactive)
Cc1c(N)nc(C2CC(=O)N2CC(N)C(N)=O)nc1C(=O)NC(C(=O)NC(C)C(O)C(C)C(=O)NC(C(=O)NCCc1nc(-c2nc(C(=O)NCCNCC(C)O)cs2)cs1)C(C)O)C(OC1OC(CO)C(O)C(O)C1OC1OC(CO)C(O)C(OC(N)=O)C1O)c1cnc[nH]1 (stereo not given)	90.6% (active)
Cc1[nH]nc(C(=O)N(C)C)c1N=NN(C)C	79.8% (active)
CSc1c(S(C)=O)c2ccccc2n1C (stereo not given)	-6.4% (inactive)
CN(C)c1ccc(C=Nc2cnc3ccccc3c2)cc1	-43.7% (inactive)

SMILES	growth inhibition
CCCCCCCCCCCCCCCc1nc(SCC(=O)O)n[nH]1	80.5% (active)
Cc1ccc(S(=O)(=O)Oc2c([N+](=O)[O-])cc(C)cc2[N+](=O)[O-])cc1	82.7% (active)
CCOC(=O)c1c(Cl)nnc(-c2ccccc2)c1-c1ccccc1	92.3% (active)
Cc1cc(O)c(C=NC(=S)C(N)=S)c(=O)o1	-4.4% (inactive)
C/C(=N\NC(=S)NC(C)(C)C)c1ccccn1	89.5% (active)
S=C(Nc1ccc(Br)c(Cl)c1)SCc1ccc2c(c1)OCO2	86.1% (active)
CC(=O)Nc1ccc(S(=O)(=O)N/N=C/c2cc(I)cc([N+](=O)[O-])c2O)cc1	83.1% (active)
CCCC(O)CNCc1ccc(N(C)C)cc1 (stereo not given)	63.9% (inactive)
CC(=O)Nc1nnc(-c2coc3ccccc3c2=O)s1	10.7% (inactive)
COc1ccc(CSC(=S)Nc2ccc(Cl)c(C(F)(F)F)c2)cc1	88.7% (active)
CC(=O)Sc1ccc(Br)cc1	-2.05% (inactive)
O=C(CNc1cccc(Cl)c1)Nn1c(-c2ccccc2)nc2ccccc2c1=O	90.6% (active)
Cc1ccc(S(=O)(=O)c2cc(O)c(O)c3ccc(Br)cc23)cc1	95.4% (active)
Fc1cccc2c1cc1ccc3cccc4ccc2c1c34	61.7% (inactive)
COC1=C(/C(=N/Nc2ccc([N+](=O)[O-])cc2[N+](=O)[O-])c2ccccc2)COC1=O	4.15% (inactive)
CCOC(=O)c1cnccc1CC1(C#N)c2ccccc2C=CN1C(=O)c1ccccc1 (stereo not given)	52.2% (inactive)
CCCCNc1ccc(-c2c(N)nc(N)nc2CC)cc1[N+](=O)[O-]	27.1% (inactive)
O=C(NC1CCN(Cc2ccccc2)CC1)c1cccc(I)c1	82.2% (active)
O/N=C1/CC2CCCc3ccc4cccc1c4c32 (stereo not given)	12.2% (inactive)
CC(C)c1cc(O)c2c(c1O)C1CC3C(C)(C)CCC[C@]23C(=O)O1 (stereo not given in full)	88.2% (active)

assay: NCI Yeast Anticancer Drug Screen. Data for the bub3 strain (AID 167); conditions: S. cerevisiae bub3 mutant strain, at 5.0 µM (retest, dose inferred, filed as 0.5), hits give high values
Outline: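 Screening used yeast with an engineered genetic alteration affecting cell cycle control. Compound-exposed cultures were compared with vehicle cultures, and reduced growth was taken as inhibition.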

SMILES	growth inhibition
Oc1ccccc1N=CC1CCCCC1	9% (inactive)
CC(O[Si](c1ccccc1)(c1ccccc1)C(C)(C)C)[C@H](NC(=O)OC(C)(C)C)C(=O)O[Si](c1ccccc1)(c1ccccc1)C(C)(C)C (stereo not given in full)	71% (active)
Cn1c(=O)c2c3oc(=O)cc(O)c3c(=O)n3c4ccccc4n(c1=O)c23	31% (inactive)
CCCCCCCCCCCCCCC(O)C(=O)O (stereo not given)	-1% (inactive)
O=[N+]([O-])c1cc(I)cc(/C=N/NS(=O)(=O)c2ccc(F)cc2)c1O	3% (inactive)
CCC/C=C1/OC(=O)C2=C[C@H]3CC[C@]21[C@]1(OC(=O)C2=C1CCC=C2)[C@H]3CCC	2% (inactive)
C=C(CC)C[C@@H]1C[C@]2(C(=O)OC)c3[nH]c4ccccc4c3CCN2C1=O	2% (inactive)
Cc1ccc(N2C(=O)C(Cl)=C(Cl)C2=O)cc1	16% (inactive)
COc1cc2c(cc1O)CCCCC2	-4% (inactive)
CC(C)Cc1cc(O)cc2ccccc12	5% (inactive)
CCN(CC)Cc1cc(Nc2c3ccccc3nc3c4ccccc4n(C)c23)ccc1O	-6% (inactive)
CC(=O)Nc1ccc(-c2csc(Nc3ccnc4cc(Cl)ccc34)n2)cc1	-2% (inactive)
NNc1ccccc1F	-45% (inactive)
O=C(O)C1(Cc2ccc3c(c2)CCC3)Cc2ccccc2C1=O (stereo not given)	-7% (inactive)
c1cc2cc(Cc3ccc4[nH]ccc4c3)ccc2[nH]1	12% (inactive)
COc1cc(C(c2cc3c(cc2O)OCO3)N2CCOCC2)ccc1O (stereo not given)	-4% (inactive)
Cc1c(N)nc(C2CC(=O)N2CC(N)C(N)=O)nc1C(=O)NC(C(=O)NC(C)C(O)C(C)C(=O)NC(C(=O)NCCc1nc(-c2nc(C(=O)NCCNCC(C)O)cs2)cs1)C(C)O)C(OC1OC(CO)C(O)C(O)C1OC1OC(CO)C(O)C(OC(N)=O)C1O)c1cnc[nH]1 (stereo not given)	77% (active)
Cc1[nH]nc(C(=O)N(C)C)c1N=NN(C)C	-65% (inactive)
CSc1c(S(C)=O)c2ccccc2n1C (stereo not given)	3% (inactive)
CN(C)c1ccc(C=Nc2cnc3ccccc3c2)cc1	2% (inactive)

SMILES	growth inhibition
CCCCCCCCCCCCCCCc1nc(SCC(=O)O)n[nH]1	-1% (inactive)
Cc1ccc(S(=O)(=O)Oc2c([N+](=O)[O-])cc(C)cc2[N+](=O)[O-])cc1	5% (inactive)
CCOC(=O)c1c(Cl)nnc(-c2ccccc2)c1-c1ccccc1	13% (inactive)
Cc1cc(O)c(C=NC(=S)C(N)=S)c(=O)o1	21% (inactive)
C/C(=N\NC(=S)NC(C)(C)C)c1ccccn1	18% (inactive)
S=C(Nc1ccc(Br)c(Cl)c1)SCc1ccc2c(c1)OCO2	76% (active)
CC(=O)Nc1ccc(S(=O)(=O)N/N=C/c2cc(I)cc([N+](=O)[O-])c2O)cc1	1% (inactive)
CCCC(O)CNCc1ccc(N(C)C)cc1 (stereo not given)	-1% (inactive)
CC(=O)Nc1nnc(-c2coc3ccccc3c2=O)s1	4% (inactive)
COc1ccc(CSC(=S)Nc2ccc(Cl)c(C(F)(F)F)c2)cc1	47% (inactive)
CC(=O)Sc1ccc(Br)cc1	1% (inactive)
O=C(CNc1cccc(Cl)c1)Nn1c(-c2ccccc2)nc2ccccc2c1=O	22% (inactive)
Cc1ccc(S(=O)(=O)c2cc(O)c(O)c3ccc(Br)cc23)cc1	-4% (inactive)
Fc1cccc2c1cc1ccc3cccc4ccc2c1c34	0% (inactive)
COC1=C(/C(=N/Nc2ccc([N+](=O)[O-])cc2[N+](=O)[O-])c2ccccc2)COC1=O	3% (inactive)
CCOC(=O)c1cnccc1CC1(C#N)c2ccccc2C=CN1C(=O)c1ccccc1 (stereo not given)	6% (inactive)
CCCCNc1ccc(-c2c(N)nc(N)nc2CC)cc1[N+](=O)[O-]	-4% (inactive)
O=C(NC1CCN(Cc2ccccc2)CC1)c1cccc(I)c1	62% (inactive)
O/N=C1/CC2CCCc3ccc4cccc1c4c32 (stereo not given)	-12% (inactive)
CC(C)c1cc(O)c2c(c1O)C1CC3C(C)(C)CCC[C@]23C(=O)O1 (stereo not given in full)	1% (inactive)
